Measured values: PubChem BioAssay
Active and inactive are the calls of the source.

Legend:
[1] = molecular target: Albumin (Bos taurus) (UniProt P02769); test: compounds binding labelled BSA control protein – biochemical, small-molecule microarray, Alexa647 label, 635/667 nm fluorescence, artefact control for SMM control protein annotation, profiling panel (AID 1118); conditions: BSA-A647 binding, fluorescence 635 nm, higher = more signal;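 also: score merges 667 nm emission intensity and signal-to-noise per printed compound spot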
Sequence of Albumin (Bos taurus) (P02769 whole entry, looked up): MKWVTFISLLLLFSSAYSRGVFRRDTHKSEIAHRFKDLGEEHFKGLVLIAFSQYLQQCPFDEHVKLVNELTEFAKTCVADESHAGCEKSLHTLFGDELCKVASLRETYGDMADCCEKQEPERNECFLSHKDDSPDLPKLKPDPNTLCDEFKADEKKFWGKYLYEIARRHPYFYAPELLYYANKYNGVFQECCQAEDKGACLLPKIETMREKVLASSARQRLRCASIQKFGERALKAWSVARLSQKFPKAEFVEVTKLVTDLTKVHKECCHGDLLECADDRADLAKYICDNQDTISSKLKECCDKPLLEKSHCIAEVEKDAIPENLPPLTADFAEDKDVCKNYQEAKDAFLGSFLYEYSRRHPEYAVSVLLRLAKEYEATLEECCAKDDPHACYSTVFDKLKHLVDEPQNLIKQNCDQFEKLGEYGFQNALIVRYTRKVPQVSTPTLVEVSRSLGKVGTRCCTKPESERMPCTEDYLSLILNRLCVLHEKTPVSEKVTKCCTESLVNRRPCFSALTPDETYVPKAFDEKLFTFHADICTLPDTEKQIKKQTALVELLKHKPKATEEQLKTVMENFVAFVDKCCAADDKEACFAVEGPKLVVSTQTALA

[2] = probe aXIP binding to arrayed compounds – biochemical, NeuroSMM set, 635/667 nm fluorescence, primary screen (AID 1119); conditions: small-molecule microarray, higher = more signal, called active from +8 up or from −8 down;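 also: probe is the protein aXip251-270 applied at 1 µg/mL to compound-printed slides; binding of probe to printed compounds measured as 667 nm fluorescence plus signal to noise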
[3] = probe aNOTCH3 binding on compound microarray – biochemical, small-molecule microarray, 635/667 nm fluorescence, primary screen (AID 1120); conditions: higher = more signal;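 also: probe is a biotin-tagged antibody raised against NOTCH3 rather than NOTCH3 protein; score merges spot fluorescence near 667 nm with spot signal to noise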
[4] = probe aNOTCH2 binding on compound microarray – biochemical, small-molecule microarray, 635/667 nm fluorescence, primary screen (AID 1121); conditions: higher = more signal;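 also: score merges feature fluorescence read at 667 nm with its signal to noise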
[5] = molecular target: Carbonic anhydrase 2 (Homo sapiens) (UniProt P00918); test: compounds binding carbonic anhydrase 2 – biochemical, small-molecule microarray, Alexa647-labelled CAII, profiling panel (AID 1122); conditions: CAII-A647 binding fluorescence, higher = more signal
[6] = COS7 lysate on small-molecule microarray, probe aHis, 635 nm (AID 1123); conditions: COS7 cell lysate, fluorescence, higher = more signal;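 also: z-score combines 667nm fluorescence intensity with signal-to-noise per printed compound spot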
[7] = probe aLAP1 signal on lysate-treated microarray – cell lysate, small-molecule microarray, COS7 lysate, primary screen (AID 1124); conditions: probe aLAP1, fluorescence, higher = more signal;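 also: lysate comes from COS7 cells expressing LAP1 and is applied at 0.3 µg/mL; score merges spot fluorescence near 667 nm with signal-to-noise over triplicate slides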
[8] = tested on: Sam68 (KHDRBS1); test: compounds binding KHDRBS1 protein – biochemical, small-molecule microarray, 635 nm fluorescence, primary screen (AID 1125); conditions: higher = more signal;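 also: score merges 667 nm channel intensity with signal to noise over triplicate slides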
[9] = tested on: Chordin-like protein 2 (CHRDL2); test: compounds binding chordin-like 2 – biochemical, small-molecule microarray, 635 nm fluorescence, primary screen (AID 1126); conditions: fluorescence 635 nm, higher = more signal;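 also: printed compound slides probed with Chrdl2 protein at 4 µg/mL for 1 h at 4 C; score merges 667 nm emission intensity with signal to noise over three replicate slides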
[10] = molecular target: Concanavalin-A (Canavalia ensiformis) (UniProt P02866); test: compounds binding concanavalin A lectin – biochemical, small-molecule microarray, Alexa647 label, 635 nm, artefact control for SMM control protein annotation, primary screen (AID 1127); conditions: ConA-A647 binding fluorescence, higher = more signal;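 also: z combines 667 nm emission intensity with signal-to-noise across three replicate slides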
Sequence of Concanavalin-A (Canavalia ensiformis) (P02866 whole entry, looked up): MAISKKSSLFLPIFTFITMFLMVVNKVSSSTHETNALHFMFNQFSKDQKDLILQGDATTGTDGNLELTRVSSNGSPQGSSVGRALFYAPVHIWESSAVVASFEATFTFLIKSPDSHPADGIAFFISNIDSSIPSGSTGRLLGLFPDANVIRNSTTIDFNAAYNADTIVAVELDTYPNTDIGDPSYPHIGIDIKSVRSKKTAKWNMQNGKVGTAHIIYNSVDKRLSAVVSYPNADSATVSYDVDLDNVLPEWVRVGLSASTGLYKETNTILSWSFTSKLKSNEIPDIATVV

Structure (SMILES) | composite z-score [1] | composite Z-score [2] | composite z-score [3] | composite z-score [4] | composite z-score [5] | composite z-score [6] | composite z-score [7] | composite z-score [8] | composite z-score [9] | composite z-score [10]
COc1ccc(CCNC(=O)[C@@H]2c3ccccc3C(=O)N(C3Cc4ccccc4C3)[C@H]2c2ccc(CO)cc2)cc1 | 0.397 | 0.131 (inactive) | -0.0725 | -0.0907 | 0.705 | 2.21 | 0.0554 | 0.73 | -0.551 | 0.542
COc1ccc([C@H]2OC[C@@H]3CC4(CC=CC4)C(=O)N32)cc1 | -0.505 | 0.544 (inactive) | 0.146 | -0.0662 | 0.278 | 0.383 | -0.129 | 0.964 | 1.54 | -0.572
CN1C(=O)C2C=CC(C(O)c3cccs3)N(Nc3ccccc3)C2C1=O (stereo not given) | 0.95 | -0.227 (inactive) | 0.0873 | -0.0856 | 0.831 | 1.87 | -0.0235 | 0.186 | 0.0907 | 0.442
Cc1ccc(S[C@]2(C(=O)NCCN3CCOCC3)CC(=O)N(Cc3ccccc3)[C@@H]2c2ccc(CO)cc2I)cc1 | 0.285 | 0.994 (inactive) | -0.165 | -0.14 | 0.667 | 1.43 | 0.202 | -0.388 | -1.59 | -0.112
Cc1ccc(S[C@]2(C(=O)NC3CC3)CC(=O)N(C3Cc4ccccc4C3)[C@@H]2c2ccc(CO)cc2)cc1 | 0.79 | 0.157 (inactive) | -0.161 | 0.016 | 0.628 | 1.81 | 0.845 | 0.963 | -0.759 | 0.356
CC(C)C(=C=CC[C@@H](O)c1ccccc1OCCO)CCO | 0.0824 | -0.519 (inactive) | -0.0311 | -0.115 | 0.374 | -0.501 | -0.412 | 0.615 | 0.0551 | 0.542
CN1C(=O)[C@]2(Cc3ccccc3)N=C(c3ccc(OCCCO)cc3)O[C@@H]2c2ccccc21 | 0.18 | 0.307 (inactive) | 0.0927 | -0.0734 | 0.635 | 2.51 | 0.824 | 1.29 | 0.572 | 0.953
COC(=O)[C@@]1(Cc2ccc(F)cc2)[C@H]2c3cc(C(=O)N(C)C)n(Cc4nc5ccccc5[nH]4)c3C[C@H]2CN1C(=O)c1ccccc1 | 1.05 | 0.0895 (inactive) | 0.392 | 0.0274 | 0.824 | 3.03 | 0.35 | 0.651 | -0.41 | 0.683
O=C1c2ccccc2[C@](Cc2ccccc2I)(C(=O)NC2CC2)[C@H](c2ccc(CO)cc2)N1C1CCCCC1 | 0.767 | 0.0542 (inactive) | 0.174 | -0.0551 | 0.636 | 2.12 | 1.49 | 1.22 | 0.273 | 1.2
C=CCC(OC(C)=O)[C@@H]1[C@@H](N(Cc2ccc(-c3ccccc3)cc2)C(=O)Cc2ccc(F)cc2)c2cc(OCCCO)ccc2N1C(=O)c1ccc(-c2ccccc2)cc1 (stereo not given in full) | 0.127 | -0.405 (inactive) | 0.0905 | -0.141 | -0.249 | -0.338 | 0.0362 | 0.0072 | 0.528 | -0.136
COc1cc(CO)cc(I)c1O[C@H]1C=C(C(=O)NCCO)C[C@@H](N(CCN2CCOCC2)C(=O)C2CCOC2)[C@@H]1O (stereo not given in full) | -1.02 | 0.0953 (inactive) | 0.189 | -0.0729 | 0.0321 | -0.204 | 0.459 | 0.322 | 0.486 | -0.169
CN(C)C(=O)[C@]1(Cc2ccccc2CN=[N+]=[N-])N=C(c2ccc(OCCCO)cc2)O[C@@H]1c1ccccc1CN=[N+]=[N-] | 0.933 | -0.384 (inactive) | 0.442 | -0.0508 | 0.545 | 2.72 | 0.751 | 1.32 | -0.223 | 0.758
COc1cc2c(cc1OC)CN(C(=O)[C@H]1[C@@H]3C(=O)O[C@@H](c4ccccc4)[C@@H](c4ccccc4)N3[C@@H](c3ccc(O)cc3)[C@]13C(=O)Nc1ccc(C#CC4=CCCCC4)cc13)CC2 | 0.672 | 0.721 (inactive) | 0.533 | -0.0411 | 0.561 | 1.74 | 0.969 | 1.31 | 0.575 | 1.14
CC1CC/C=C\[C@H]2OC34C=CCN(C(C)(C)C)C(=O)[C@H]3N(CCCCCCO)C(=O)[C@@H]4C2C(=O)O1 (stereo not given in full) | -0.805 | -0.358 (inactive) | -0.295 | -0.114 | 0.932 | 0.178 | 0.843 | -0.281 | -1.07 | -0.239
CC(C)c1ccc(NN2C(C(O)C(c3ccccc3)c3ccccc3)C=CC3C(=O)N(c4ccccc4)C(=O)C32)cc1 (stereo not given) | 0.933 | -0.136 (inactive) | 0.424 | 0.101 | 0.797 | 2.74 | 0.902 | 1.32 | -0.348 | 1.14
COc1ccc(CCN2C(=O)[C@@]3(c4ccc([N+](=O)[O-])cc4)CC(=O)N(C4CCCCC4)[C@@H]3c3ccc(CO)cc32)cc1 | -1.26 | 0.469 (inactive) | -0.0598 | -0.101 | 0.257 | 0.622 | 0.347 | 0.38 | 0.693 | 0.587
COc1ccc([Si](C)(C)[C@H]2[C@H](CCO)O[C@@]3(C(=O)N(Cc4ccc(N5C(=O)COc6ccccc65)cc4)c4ccccc43)[C@@H]2C)cc1 | 0.373 | 0.485 (inactive) | -0.241 | -0.176 | -0.05 | 0.303 | -0.0122 | 0.504 | -1.13 | -0.116
[N-]=[N+]=Nc1ccccc1[C@H]1OC(c2ccc(OCCCO)cc2)=N[C@@]1(Cc1ccccc1)C(=O)O | 0.59 | -0.001 (inactive) | 0.196 | -0.146 | 0.344 | 1.64 | 0.0378 | 1.31 | -0.392 | 0.619
O=C1[C@H]2C=C(Br)[C@H](C[C@@H]2c2ccccc2)[C@@]12CO2 | -0.6 | 1.22 (inactive) | 0.11 | -0.0817 | 0.183 | -0.0697 | -0.187 | 0.383 | 0.945 | -0.0479
[N-]=[N+]=NCc1ccccc1[C@@H]1OC(c2ccc(OCCCO)cc2)=N[C@]1(Cc1ccccc1N=[N+]=[N-])C(=O)N1CCOCC1 | 0.809 | 0.105 (inactive) | 0.387 | 0.408 | 0.765 | 2.9 | 0.493 | 1.29 | -0.119 | 1.21
NC(=O)[C@@H]1[C@H]2C(=O)O[C@H](c3ccccc3)[C@H](c3ccccc3)N2[C@H](c2ccc(O)cc2)[C@@]12C(=O)Nc1ccc(C#CC3(O)CCCCCC3)cc12 | -0.425 | 0.339 (inactive) | -0.15 | -0.175 | 0.792 | 0.514 | -0.107 | -0.427 | -0.571 | -0.107
